3 compounds from PubChem BioAssay (EPA / NIEHS) can be followed below.

The nature of assay [1]: ATG_M_32_CIS: Attagene CIS-FACTORIAL HepG2 Assay for M32 Transcription Factor (Internal Marker) (AID 2282949).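 Note: background control marker of the multiplexed CIS panel rather than a real target.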 As to conditions: HepG2 Attagene cis-factorial M32 reporter, mRNA; actives raise or lower the signal. In outline: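 Following 24 h chemical exposure of HepG2 cells transiently expressing cis-promoter reporter constructs, reporter transcript levels were determined by RT-PCR with fluorescent labelling and capillary electrophoresis, then fitted bidirectionally against DMSO.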

Assay [2] is described as follows: ATG_M_06_CIS: Attagene CIS-FACTORIAL HepG2 Assay for M06 Transcription Factor (Internal Marker) (AID 2282950). As to conditions: HepG2 Attagene CIS-FACTORIAL M06 internal marker reporter; actives raise or lower the signal. A digest of the protocol:
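Internal background marker within multiplexed cis-reporter HepG2 system. Cells transiently transfected, dosed 24 h; reporter mRNA measured by RT-PCR, HpaI digestion and capillary electrophoresis. Bidirectional fit relative to DMSO.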

The target of assay [3] is Hypoxia-inducible factor 1-alpha (Homo sapiens) (UniProt Q16665). As to the kind of experiment: ATG_HIF1a_CIS: Attagene CIS-FACTORIAL HepG2 Assay for human Hypoxia Inducible Factor 1 (HIF1A) (AID 2282951). The following applies: HepG2 Attagene cis-factorial HIF1a reporter transcription; actives raise or lower the signal. A digest of the protocol: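 Measures endogenous transcription-factor activity through cis-regulated reporter mRNA in HepG2. Cells dosed 24 h; transcripts quantified by RT-PCR with 6-FAM-labelled products separated by capillary electrophoresis; DMSO serves as negative control.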
Chain of Hypoxia-inducible factor 1-alpha (Homo sapiens) (Q16665 whole entry, looked up): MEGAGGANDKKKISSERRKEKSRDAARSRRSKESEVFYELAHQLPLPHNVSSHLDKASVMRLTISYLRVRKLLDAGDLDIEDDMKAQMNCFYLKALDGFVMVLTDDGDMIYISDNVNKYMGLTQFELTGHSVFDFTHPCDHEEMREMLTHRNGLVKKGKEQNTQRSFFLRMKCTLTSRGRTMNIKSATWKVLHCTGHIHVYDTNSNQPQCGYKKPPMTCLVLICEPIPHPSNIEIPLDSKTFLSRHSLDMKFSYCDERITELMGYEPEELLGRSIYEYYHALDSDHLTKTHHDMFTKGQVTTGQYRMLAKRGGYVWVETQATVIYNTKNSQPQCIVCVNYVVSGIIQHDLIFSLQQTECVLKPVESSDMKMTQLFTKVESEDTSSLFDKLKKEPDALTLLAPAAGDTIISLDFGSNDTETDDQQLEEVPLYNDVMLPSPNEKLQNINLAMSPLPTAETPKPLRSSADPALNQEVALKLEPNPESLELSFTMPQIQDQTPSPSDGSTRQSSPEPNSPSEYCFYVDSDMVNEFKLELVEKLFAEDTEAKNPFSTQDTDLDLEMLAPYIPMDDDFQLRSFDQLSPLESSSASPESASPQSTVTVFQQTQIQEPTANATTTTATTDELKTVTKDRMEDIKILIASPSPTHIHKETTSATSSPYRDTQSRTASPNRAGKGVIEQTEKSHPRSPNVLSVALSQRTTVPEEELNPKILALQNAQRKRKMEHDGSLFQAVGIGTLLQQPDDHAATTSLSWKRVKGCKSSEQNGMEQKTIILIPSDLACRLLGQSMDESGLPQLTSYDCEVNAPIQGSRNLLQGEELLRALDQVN

Assay [4] concerns the target Hepatocyte nuclear factor 6 (Homo sapiens) (UniProt Q9UBC0). The assay can be described thus: ATG_HNF6_CIS: Attagene CIS-FACTORIAL HepG2 Assay for human Hepatocyte Nuclear Factor 6 (HNF6) (AID 2282952). The following applies: HepG2 Attagene cis-factorial HNF6 reporter transcription; actives raise or lower the signal. In outline:
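HepG2, transient MRTU transfection (cis promoters); 24 h chemical exposure; total RNA → oligo(dT) RT → PCR → 6-FAM labelling → HpaI cut → CE; bidirectional fit vs DMSO.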

For assay [5], the target named is Heat shock factor protein 1 (Homo sapiens) (UniProt Q00613). As to the kind of experiment: ATG_HSE_CIS: Attagene CIS-FACTORIAL HepG2 Assay for human Heat Shock Transcription Factor 1 (HSE) (AID 2282953). As to conditions: HepG2 HSE cis-reporter, Attagene RNA transcription; actives raise or lower the signal. In outline: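 HepG2 cells transfected with cis-promoter reporter units sensing endogenous transcription factor activity; reporter mRNA quantified 24 h post-dose by RT-PCR and capillary electrophoresis of 6-FAM-labelled products. Bidirectional fitting against DMSO.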
Chain of Heat shock factor protein 1 (Homo sapiens) (Q00613 whole entry, looked up): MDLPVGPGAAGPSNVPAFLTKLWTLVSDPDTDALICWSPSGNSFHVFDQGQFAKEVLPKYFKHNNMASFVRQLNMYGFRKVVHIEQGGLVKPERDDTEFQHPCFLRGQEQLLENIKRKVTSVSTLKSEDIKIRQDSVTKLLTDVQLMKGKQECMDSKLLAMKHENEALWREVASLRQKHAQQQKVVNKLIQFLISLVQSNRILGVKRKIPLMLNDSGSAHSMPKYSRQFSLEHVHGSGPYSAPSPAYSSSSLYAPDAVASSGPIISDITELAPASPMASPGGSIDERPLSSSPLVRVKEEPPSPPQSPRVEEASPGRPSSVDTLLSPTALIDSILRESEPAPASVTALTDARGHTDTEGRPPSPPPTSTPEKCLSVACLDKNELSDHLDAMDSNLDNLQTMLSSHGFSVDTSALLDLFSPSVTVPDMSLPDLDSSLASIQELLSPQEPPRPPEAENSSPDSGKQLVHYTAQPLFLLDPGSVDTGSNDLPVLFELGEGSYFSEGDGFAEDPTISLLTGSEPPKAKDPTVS

A short description of assay [6]: ATG_MRE_CIS: Attagene CIS-FACTORIAL HepG2 Assay for human Metal Responsive Element (MRE) (AID 2282954). The following applies: HepG2 MRE cis-reporter transcription, Attagene multiplex; actives raise or lower the signal. In outline: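 HepG2 cells transiently transfected with multiple cis-element reporter units measure endogenous MTF1-driven transcription. After 24 h compound exposure, reporter mRNA is quantified by RT-PCR with 6-FAM labelling, HpaI digestion and capillary electrophoresis; bidirectional fits versus DMSO.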

A short description of assay [7]: ATG_PBREM_CIS: Attagene CIS-FACTORIAL HepG2 Assay for human Phenobarbital-responsive Enhancer Module (PBREM) (AID 2282955). As to conditions: HepG2 PBREM cis-reporter, Attagene multiplexed transcription; actives raise or lower the signal. A digest of the protocol:
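Fluorescence of labelled reporter cDNA fragments, resolved by capillary electrophoresis, gives mRNA induction in transfected HepG2 cells treated for 24 h; DMSO serves as negative control and baseline.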

Assay [8] is described as follows: ATG_PPRE_CIS: Attagene CIS-FACTORIAL HepG2 Assay for human Peroxisome Proliferator-activated Response Element (PPRE) (AID 2282958). As to conditions: HepG2 PPRE cis-element reporter, Attagene transcription factor profiling; actives raise or lower the signal. A digest of the protocol: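 Cells are first transfected transiently with the multiplexed reporter library, then dosed for 24 h. Total RNA is reverse-transcribed, amplified, fluorescently end-labeled and HpaI-cut before capillary electrophoresis; activity is fitted bidirectionally against DMSO controls.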

Assay [9] can be described thus: ATG_RORE_CIS: Attagene CIS-FACTORIAL HepG2 Assay for human RAR-related Orphan Receptor Element (RORE) (AID 2282959). As to conditions: HepG2 Attagene cis-factorial RORE reporter, mRNA; actives raise or lower the signal. In outline: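 Cells were HepG2 carrying transfected cis-regulated reporter constructs, dosed for 24 hours. Total RNA was reverse-transcribed and reporter cDNA amplified, fluorescently labeled and sized by capillary electrophoresis. Activity was fitted bidirectionally relative to DMSO.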

Assay [10] can be described thus: ATG_Sox_CIS: Attagene CIS-FACTORIAL HepG2 Assay for human SRY-box transcription factor (SOX) (AID 2282960). The following applies: HepG2 Attagene cis-factorial SOX reporter, mRNA; actives raise or lower the signal. A digest of the protocol: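 Transient MRTU transfection of HepG2; 24 h compound incubation; TriZol RNA, oligo(dT) RT, PCR, 6-FAM primer extension, HpaI cut, CE. Bidirectional fit, DMSO = baseline.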

Assay [11] deals with Transcription factor Sp1 (Homo sapiens) (UniProt P08047). As to the kind of experiment: ATG_Sp1_CIS: Attagene CIS-FACTORIAL HepG2 Assay for human Specificity Protein 1 (Sp1) (AID 2282961). As to conditions: HepG2 Sp1 cis-reporter transcription, actives raise or lower the signal. In outline: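 Endogenous Sp1 activity was gauged in human liver HepG2 cells bearing transfected reporter units under a cis-regulating promoter. After 24 h dosing, reporter mRNA was quantified by RT-PCR with capillary electrophoresis, and activity fitted bidirectionally versus DMSO.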
Chain of Transcription factor Sp1 (Homo sapiens) (P08047 whole entry, looked up): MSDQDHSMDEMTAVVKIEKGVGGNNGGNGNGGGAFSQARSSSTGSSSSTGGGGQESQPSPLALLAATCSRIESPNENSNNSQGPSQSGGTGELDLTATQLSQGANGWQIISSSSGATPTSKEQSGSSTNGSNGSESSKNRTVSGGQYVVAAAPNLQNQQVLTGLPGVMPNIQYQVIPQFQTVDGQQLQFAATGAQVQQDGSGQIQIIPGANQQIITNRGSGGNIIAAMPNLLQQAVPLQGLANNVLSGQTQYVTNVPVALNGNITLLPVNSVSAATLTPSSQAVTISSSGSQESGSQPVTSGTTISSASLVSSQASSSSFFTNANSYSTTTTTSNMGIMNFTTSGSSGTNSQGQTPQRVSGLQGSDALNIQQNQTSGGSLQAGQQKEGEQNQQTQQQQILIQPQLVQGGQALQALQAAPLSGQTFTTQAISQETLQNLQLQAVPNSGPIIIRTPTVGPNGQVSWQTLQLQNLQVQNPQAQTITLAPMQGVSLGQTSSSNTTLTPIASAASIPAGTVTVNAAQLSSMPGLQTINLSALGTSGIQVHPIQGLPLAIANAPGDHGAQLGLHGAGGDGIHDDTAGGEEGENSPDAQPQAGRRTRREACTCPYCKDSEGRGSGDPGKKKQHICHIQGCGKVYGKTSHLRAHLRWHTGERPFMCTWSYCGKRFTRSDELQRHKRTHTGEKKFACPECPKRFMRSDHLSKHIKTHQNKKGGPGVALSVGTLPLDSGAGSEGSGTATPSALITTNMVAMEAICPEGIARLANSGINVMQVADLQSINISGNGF

A short description of assay [12]: ATG_SREBP_CIS: Attagene CIS-FACTORIAL HepG2 Assay for human Sterol Regulatory Element Binding (SREBP) (AID 2282962). The following applies: HepG2 Attagene cis-factorial SREBP reporter, mRNA; actives raise or lower the signal. In outline:
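Twenty-four hours after chemical dosing of transfected HepG2 cultures, reporter RNA was converted to cDNA, amplified, end-labelled with 6-FAM and resolved by capillary electrophoresis. Responses were fitted relative to DMSO.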

Assay [13] concerns the target Signal transducer and activator of transcription 3 (Homo sapiens) (UniProt P40763). The assay can be described thus: ATG_STAT3_CIS: Attagene CIS-FACTORIAL HepG2 Assay for human Signal Transducer and Activator of Transcription 3 (STAT3) (AID 2282963). As to conditions: HepG2, Attagene cis-factorial STAT3 reporter transcription; actives raise or lower the signal. A digest of the protocol: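 HepG2 cells transiently transfected with cis-element-driven multiple reporter transcription units; after 24 h chemical exposure, reporter mRNA measured by RT-PCR, 6-FAM primer-extension labelling, HpaI digestion and capillary electrophoresis. Bidirectional fitting versus DMSO baseline.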

A short description of assay [14]: ATG_TA_CIS: Attagene CIS-FACTORIAL HepG2 Assay for human TA Basal Promoter (AID 2282964). As to conditions: HepG2 Attagene CIS-factorial TA basal promoter reporter; actives raise or lower the signal. A digest of the protocol: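 HepG2 cells transiently transfected with multiple reporter units under cis promoter elements, reporting endogenous transcription factor activity; this endpoint tracks the TA basal promoter as background control. Reporter mRNA after 24 h dosing measured by RT-PCR/capillary electrophoresis; bidirectional fits versus DMSO.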

Assay [15] in a line: ATG_TCF_b_cat_CIS: Attagene CIS-FACTORIAL HepG2 Assay for human T-Cell-Factor with beta-catenin (TCF/b-cat) (AID 2282965). As to conditions: HepG2 TCF/beta-catenin cis-reporter transcription, actives raise or lower the signal. In outline:
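Using capillary electrophoresis as the read-out, labelled reporter cDNA fragments from transiently transfected HepG2 were sized and quantified. Exposure lasted 24 hours; activity in either direction was referenced to DMSO.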

Assay [16] can be described thus: ATG_TAL_CIS: Attagene CIS-FACTORIAL HepG2 Assay for human TAL Basal Promoter (AID 2282966).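 Note: background control endpoint measuring basal TAL promoter reporter mRNA not a specific factor.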 The following applies: HepG2 Attagene cis-factorial TAL promoter reporter; actives raise or lower the signal. A digest of the protocol: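 Fluorescence of labelled reporter cDNA fragments, resolved by capillary electrophoresis, gave the readout. Human HepG2 liver cells carried transiently transfected cis-element reporter units and were treated for 24 hours; activity was fitted bidirectionally against DMSO.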

A short description of assay [17]: ATG_TGFb_CIS: Attagene CIS-FACTORIAL HepG2 Assay for human Transforming Growth Factor (TGF) (AID 2282967). As to conditions: HepG2 Attagene CIS TGFb reporter, mRNA transcription; actives raise or lower the signal. In outline: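 HepG2 cells transiently transfected with cis-promoter-driven multiple reporter units measure endogenous TF activity; reporter mRNA quantified at 24 h by RT-PCR, FAM labeling, HpaI digestion and capillary electrophoresis. Bidirectional fit vs DMSO.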

A short description of assay [18]: ATG_VDRE_CIS: Attagene CIS-FACTORIAL HepG2 Assay for human Vitamin D Receptor Element (VDRE) (AID 2282968). As to conditions: HepG2 VDRE cis-reporter transcription, actives raise or lower the signal. A digest of the protocol:
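HepG2 cells transiently transfected with cis-element reporter units, dosed 24 h; reporter mRNA measured by RT-PCR, 6-FAM labeling, HpaI digestion and capillary electrophoresis. Activity fitted bidirectionally against DMSO baseline.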

Assay [19] is described as follows: ATG_PXRE_CIS: Attagene CIS-FACTORIAL HepG2 Assay for human Pregnane X Receptor Element (PXRE) (AID 2282957). The following applies: HepG2 Attagene CIS-FACTORIAL PXRE reporter, mRNA; actives raise or lower the signal. A digest of the protocol: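 Transfect HepG2 with MRTUs (cis promoter elements); dose chemical, incubate 24 h; isolate RNA, RT with oligo(dT), PCR, 6-FAM label, HpaI cut, CE. Gain/loss fit vs DMSO.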

Activity calls are given as the source filed them. Rule for the calls: active = hit-call score of the fitted dose curve at least 0.9, where 1 is the maximum; inactive = score below 0.9.

Chain of Hepatocyte nuclear factor 6 (Homo sapiens) (Q9UBC0 whole entry, looked up): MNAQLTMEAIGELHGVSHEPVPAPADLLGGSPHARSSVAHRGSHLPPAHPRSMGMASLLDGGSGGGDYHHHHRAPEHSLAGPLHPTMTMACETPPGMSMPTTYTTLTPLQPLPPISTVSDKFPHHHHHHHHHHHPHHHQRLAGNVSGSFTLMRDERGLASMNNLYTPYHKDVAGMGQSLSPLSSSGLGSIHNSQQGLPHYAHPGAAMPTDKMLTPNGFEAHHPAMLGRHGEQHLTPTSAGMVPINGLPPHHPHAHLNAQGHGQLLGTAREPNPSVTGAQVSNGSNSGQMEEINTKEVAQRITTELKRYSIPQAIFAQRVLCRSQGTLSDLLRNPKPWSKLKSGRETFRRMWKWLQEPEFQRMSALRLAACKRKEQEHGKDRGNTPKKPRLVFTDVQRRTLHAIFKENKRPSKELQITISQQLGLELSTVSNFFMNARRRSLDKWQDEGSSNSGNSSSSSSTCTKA
Chain of Signal transducer and activator of transcription 3 (Homo sapiens) (P40763 whole entry, looked up): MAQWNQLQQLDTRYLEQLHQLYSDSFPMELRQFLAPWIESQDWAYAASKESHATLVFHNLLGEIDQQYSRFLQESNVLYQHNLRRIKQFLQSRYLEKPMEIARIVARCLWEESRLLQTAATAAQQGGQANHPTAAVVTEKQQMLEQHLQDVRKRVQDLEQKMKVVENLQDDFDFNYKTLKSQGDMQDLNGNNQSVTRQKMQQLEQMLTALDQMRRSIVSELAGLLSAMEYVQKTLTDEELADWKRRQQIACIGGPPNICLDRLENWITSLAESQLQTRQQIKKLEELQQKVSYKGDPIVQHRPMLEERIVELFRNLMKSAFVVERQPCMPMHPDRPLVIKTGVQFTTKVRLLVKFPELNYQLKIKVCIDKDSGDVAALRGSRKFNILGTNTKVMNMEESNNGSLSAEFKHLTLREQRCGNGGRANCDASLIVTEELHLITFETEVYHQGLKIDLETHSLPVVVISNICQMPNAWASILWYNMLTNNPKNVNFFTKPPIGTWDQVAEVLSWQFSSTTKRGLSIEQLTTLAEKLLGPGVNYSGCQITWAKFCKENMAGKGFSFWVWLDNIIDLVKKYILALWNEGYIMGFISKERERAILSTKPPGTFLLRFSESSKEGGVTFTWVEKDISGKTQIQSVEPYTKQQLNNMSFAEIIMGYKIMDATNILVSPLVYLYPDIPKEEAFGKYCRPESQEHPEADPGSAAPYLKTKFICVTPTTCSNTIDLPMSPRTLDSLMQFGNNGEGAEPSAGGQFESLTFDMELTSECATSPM

Take `CCOC=C(C(=O)OCC)C(=O)OCC`: the call in assay [1], in [2], in assay [3], in assay [4], in [5] and in assay [6] was inactive. The outcome in assay [7], in assay [8], in assay [9], in [10], in assay [11] and in assay [12] was inactive. The outcome in assay [13], in assay [14], in assay [15], in assay [16], in assay [17] and in [18] was inactive.
In the case of `FC(OC(F)(F)C(F)(F)C(F)(F)F)C(F)(F)F` (centres undefined), the result in [1], in assay [2], in assay [3], in assay [4], in [5] and in assay [6] was inactive. Further, the result in assay [7], in assay [8], in assay [9], in assay [10], in [11] and in [12] was inactive. In addition, the result in [13], in [14], in assay [15], in [16], in assay [17] and in assay [18] was inactive.
As a reminder, the AC50 is the midpoint of the concentration-response curve, whichever way the signal moves. On to `CCOC(=O)c1nc(C(Cl)(Cl)Cl)n(-c2ccc(Cl)cc2Cl)n1`, for which the AC50 in assay [1] is 63.9 µM (active); in assay [4], 160 µM (active); in assay [5], 65.8 µM (active); in assay [6], 74.7 µM (active); in assay [7], 100 µM (active); in assay [19], 2.06 µM (active). The AC50 is 167 µM (active) in [9]; 54.6 µM (active) in assay [11]; 173 µM (active) in [14]; 118 µM (active) in assay [16]; 27.8 µM (active) in assay [17]. The compound was classed as inactive in assay [2], in [3], in [8], in [10], in assay [13] and in assay [15]. In addition, in assay [18], the result was inactive.
